High-throughput results from PubChem.
AMA1-RON2 inh = qHTS for Inhibitors of AMA1-RON; Towards Development of Antimalarial Drug Lead: Primary Screen; Plasmodium falciparum AMA1 (3D7) - RON2 peptide interaction; AlphaScreen AMA1-biotinylated RON2 peptide binding; Potency, µM (doses to about 58.2 µM), for the others: top-dose activity change, negative = inhibition, hits mostly inhibitors; 360,000 tested, 0.2% active;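 also: 0% = vehicle wells and -100% = peptide control; nearly all actives have a fitted effect of over 45% in size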
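AMA1 (3D7) with his tag at 25 nM final met compounds first, then biotinylated RON2 peptide at 25 nM; detection used donor plus acceptor beads, 10 µg/mL apiece, read by AlphaScreen after 30 min at room temperature.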
Pf growth 48h = Primary qHTS for delayed death inhibitors of the malarial parasite plastid, 48 hour incubation. Potency, µM (highest dose often 28.7 µM), for inactives: at the top dose activity change, negative = inhibition, usual class: inhibitors. P. falciparum luciferase growth in erythrocytes, 48 h. AID 504832, 2011. 310,000 tested, 5.9% active
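Cell-based growth assay: transgenic P. falciparum expressing firefly luciferase, cultured in red cells within RPMI 1640 containing 0.5% w/v Albumax, 24 mM bicarbonate and gentamycin. A drop in luciferase activity indicates inhibition.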
AmpC inh detg = qHTS Inhibitors of AmpC Beta-Lactamase (assay with detergent); 370,000 tested, 0.041% active; AmpC hydrolysis of nitrocefin, absorbance 480 nm, 0.01% Triton; P00811; Potency, µM (top dose mostly 114 µM), for inactives: top-dose activity change, negative = inhibition, usual class: inhibitors;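 also: 0% = no-compound wells and -100% = no-enzyme wells; nearly all actives have a fitted effect of over 25% in size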
Target sequence (P00811 whole entry, looked up): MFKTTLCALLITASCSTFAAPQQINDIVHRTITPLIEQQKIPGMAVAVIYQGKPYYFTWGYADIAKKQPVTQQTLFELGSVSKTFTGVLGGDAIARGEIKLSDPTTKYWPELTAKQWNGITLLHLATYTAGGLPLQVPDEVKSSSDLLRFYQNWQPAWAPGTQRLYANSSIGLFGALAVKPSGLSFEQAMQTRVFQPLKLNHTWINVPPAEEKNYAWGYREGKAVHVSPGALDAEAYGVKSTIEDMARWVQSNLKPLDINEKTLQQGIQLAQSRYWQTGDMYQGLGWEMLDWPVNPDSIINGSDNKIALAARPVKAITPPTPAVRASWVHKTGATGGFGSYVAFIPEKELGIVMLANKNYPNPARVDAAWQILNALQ
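AmpC (5.3 nM in the dispensed reagent) in 20 mM phosphate pH 7.0 with 0.01% (detergent screen) or 0.0001% Triton X-100 was preincubated with compounds for 15 min at room temperature. Nitrocefin was then added from an 800 uM solution, and hydrolysis was followed at 480 nm.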
Pf growth 96h = Primary qHTS for delayed death inhibitors of the malarial parasite plastid, 96 hour incubation | P. falciparum luciferase reporter growth, 96 h | Potency, µM (top dose mostly 28.7 µM), for inactives: at the top dose activity change, negative = inhibition, most hits filed as inhibitors | 320,000 tested, 6.9% active
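Parasite growth measured via integrated firefly luciferase reporter in P. falciparum. Infected erythrocytes at 2% hematocrit, 0.05% parasitemia final were treated 96 hours at 37 C under 5% CO2, and luminescence was read.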
HCV inhibitor = qHTS Assay for Inhibitors of Hepatitis C Virus (HCV). Huh7.5.1 HCVcc-Cre infection, luciferase reporter, 44 h. Potency, µM (doses to about 41.8 µM), for the others: at the top dose activity change, negative = inhibition, usual class: inhibitors. 340,000 tested, 3.4% active
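Cells (1,000/well) were plated 4 h before compound, then infected with HCVcc-Cre virus (~0.5 moi). After 44 h further culture, infection was read as luciferase luminescence following a 15 min substrate incubation at room temperature.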
AmpC no deterg = qHTS Inhibitors of AmpC Beta-Lactamase (assay without detergent). 330,000 tested, 0.52% active. AmpC nitrocefin hydrolysis, absorbance 480 nm, 0.0001% Triton. P00811. Potency, µM (series often up to 57.1 µM), inactives show at the top dose activity change, negative = inhibition, most hits filed as inhibitors;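 also: plate controls were no compound for no effect and no enzyme for full effect; nearly all actives have a fitted effect of over 20% in size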
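20 mM phosphate pH 7.0 + 0.01% (detergent screen) or 0.0001% Triton X-100; 5.3 nM AmpC reagent; cpd preinc 15 min RT; nitrocefin (800 uM stock) to start; A480 q20 s × 4 min; Activity was normalised to no-enzyme and no-compound control wells.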
* hit, by the source's call; ? = inconclusive; nt = no result given; [ ] = dose if it differs, or a comment. A selection: hits, their analogues and other compounds. The true share with any hit is near 11%. Calls follow the shape of the dose curve; as a rule, active = well fitted curve in the direction sought with a large enough effect; inconclusive = small, poorly fitted or top-dose-only effect, or another doubt; inactive = no such curve, though single readings can be large; an effect the other way counts as inactive or inconclusive. Unless noted, % is scaled to controls: 0 for no effect and ±100 for the full control effect; potency is read from the fitted curve at half-maximal effect.

SMILES	AMA1-RON2 inh	Pf growth 48h	AmpC inh detg	Pf growth 96h	HCV inhibitor	AmpC no deterg
COc1ccc(C)cc1NC(=O)Nc1ccccc1	-13.7%	nt	-3.3%	-11.7%	3.16µM*	-30.0%
Cc1ccc(-c2c(C(=O)Nc3ccc(F)c(F)c3)oc(=O)c3ccccc23)cc1	nt	nt	-5.2%	nt	nt	nt
COc1ccccc1N1C(=O)CC(Sc2n[nH]c(-c3cccc(C)c3)n2)C1=O (stereo not drawn)	15.1%	8.9%	-6.1%	264.8%	15.6%	15.8µM*
CCC(C)n1ncn(-c2ccc(N3CCN(c4ccc(O)cc4)CC3)cc2)c1=O (stereo not drawn)	-13.1%	2.6%	-0.7%	-59.9%	-22.7%	-6.0%
CCC1CCCCN1S(=O)(=O)c1ccc(C(=O)Nc2nnc(C3CC3)o2)cc1 (stereo not drawn)	47.3%	13.1µM*	-7.9%	?	?	-36.1%
Cc1cc2oc(C(=O)Nc3ccc(S(=O)(=O)Nc4onc(C)c4C)cc3)cc(=O)c2cc1C	nt	nt	0.5%	nt	nt	nt
CCN(Cc1ccccc1)C(=O)CN1C(=O)NC2(CC(C)CC(C)(C)C2)C1=O (stereo not drawn)	16.1%	-20.5%	5.0%	?	-29.9%	76.1%
CCOCCCNc1nc(C(F)(F)F)nc2c1nnn2Cc1ccccc1Cl	-2.0%	17.9%[0.00184 µM]	-2.1%	-20.1%	11.2µM*	22.4%
Fc1ccc(-c2cc3nc(-c4ccccc4)cc(N4CCN(CCN5CCOCC5)CC4)n3n2)cc1	14.3%	1.04µM*	?	-1.7%	10µM*	191.1%
CCC(O)(c1ccccc1)C(CN1CCOCC1)c1ccccc1 (stereo not drawn)	-8.0%	?	4.2%	-24.8%	6.2%	79.9%
Cc1ccc(C)c(OCCn2cc(C(=O)c3ccco3)c3ccccc32)c1	nt	nt	23.2%	nt	nt	nt
CC(C)Oc1ccc(C(=O)OCC(=O)NC(=O)NC2CCCC2)cc1	1.6%	-28.0%	-5.8%	-22.9%	-13.8%	3.7%
COc1ccc(Cl)cc1NC(=O)C1CCN(S(=O)(=O)c2ccc(F)cc2)CC1	nt	nt	-5.2%	nt	nt	nt
COc1ccc(N2CCN(C(CNC(=O)c3ccc(C)cc3)c3ccc4c(c3)OCO4)CC2)cc1 (stereo not drawn)	nt	nt	11.2%	nt	nt	nt
Nc1nc(CSC(=S)N2CCN(c3ccccc3)CC2)nc(Nc2ccc(F)cc2)n1	?	?	0.4%	11.7µM*	?	-45.7%
COc1ccc(-c2csc(NC(=O)c3ccccc3NS(=O)(=O)c3ccc(F)c(F)c3)n2)cc1	-26.6%	1.85µM*	0.5%	?	2.82µM*	-59.8%
CCC(=O)Nc1nc(C)c(-c2csc(Nc3ccccn3)n2)s1	-1.7%	13.2%	-5.4%	6.1%	11.2µM*	0.2%
Cc1ccc(NC(=O)c2cc(C)nn2-c2ccccc2)cc1	-11.3%	nt	0.7%	13.1µM*	-6.0%	-1.6%
Cc1ccc2c(ccc[n+]2CC(=O)c2ccccc2)c1	8.9%	14.7µM*	-6.2%	-4.8%	9.9%	-29.3%
CCOc1ccc(NC(=O)Cn2cc(C(=O)c3ccco3)c3ccccc32)cc1	-1.5%	nt	15.7%	9.5%	-3.9%	-38.5%
Cn1c(=O)c2c(ncn2Cc2cccc(Cl)c2)n(C)c1=O	0.0%	?	-9.1%	0.928µM*	11.2µM*	23.7%
Cn1c(-c2cccc(OCc3ccccc3)c2)nc2c1c(=O)[nH]c(=O)n2Cc1ccccc1	-1.2%	17.9%	-8.5%	nt	2.9%	-26.9%
COc1ccc(NC(=O)c2ccco2)cc1NC(=O)COc1ccc(C)cc1C	nt	nt	3.4%	nt	nt	nt
CCOC(=O)N1CCc2c(sc3c2c(=O)n(Cc2ccccc2)c(=O)n3Cc2cccc(Cl)c2)C1	nt	nt	5.7%	nt	nt	nt
COc1ccccc1NS(=O)(=O)c1ccc(N/N=C/c2c(C)nn(-c3ccccc3)c2N2CCCC2)c([N+](=O)[O-])c1	-28.5%	3.29µM*	-1.1%	?	?	-50.1%
SMILES	AMA1-RON2 inh	Pf growth 48h	AmpC inh detg	Pf growth 96h	HCV inhibitor	AmpC no deterg
COc1cc(C#Cc2c(-c3cncn3C)n(C)c3ccc(-c4ccc(OC)c(OC)c4)cc23)cc(OC)c1	-14.5%	1.31µM*	7.7%	5.22µM*	?	50.5%
CN(C)c1ccc(O)c2c1CC1CC3C(N(C)C)C(=O)C(C(N)=O)=C(O)[C@@]3(O)C(=O)C1=C2O (stereo partly drawn)	-7.7%	nt	nt	nt	-11.2%	nt
CC(C)(C)c1ccc(C(=O)NC(=S)Nc2ccc(N3CCOCC3)cc2)cc1	-1.2%	?	-5.6%	11.7µM*	3.2%	-17.5%
O=C(c1cc(C(=O)NCc2ccccc2)c(=O)n(Cc2ccccc2)c1)c1cc(Cl)ccc1O	-8.2%[2.32 µM]	2.33µM*	1.7%	0.657µM*	?	?
CCOc1cccc(-c2nnc3sc(-c4cc(OC)c(OC)cc4OC)nn23)c1	nt	1.2%	?	35.4%	nt	-24.0%
CCCN(CCC)C(=O)Cn1c(=O)n(CCCCCC(=O)NCc2ccc3c(c2)OCO3)c(=O)c2sccc21	nt	nt	21.5%	nt	nt	nt
Nc1cc(-c2ccccc2)ccc1O	47.4%	?	?	11.7µM*	-15.9%	-22.5%
O=C(Nc1sc2c(c1C(=O)O)CCC2)c1cccs1	-3.1%	45.9%	-11.4%	-8.4%[5.75 µM]	-22.3%	-22.9%
CN(C)C(C)(C)C#CCC(c1ccccc1)c1ccccc1	?	9.28µM*	-9.3%	?	0.1%	64.2%
O=S(=O)(c1ccc(NC(=S)N/N=C/c2c3ccccc3cc3ccccc23)cc1)N1CCOCC1	62.7%	3.29µM*	-1.3%	?	2.82µM*	-34.8%
CC(C)(C)C1CCC(OCC(O)CN2CCN(Cc3ccccc3)CC2)CC1 (stereo not drawn)	-7.8%	?	-15.2%	?	31.6µM*	158.0%
CC(=O)c1cccc(NC(=O)N2CCCC2C(=O)NCc2ccc(F)cc2)c1 (stereo not drawn)	-11.1%	-6.8%	?	10.4µM*	3.5%	-8.4%
CCc1ccc(NC(=O)c2cc(-c3ccco3)on2)cc1	1.0%	277.9%	-3.1%	2.94µM*	-0.2%	-31.9%
Cc1ccc(C(=O)Nc2cccc3[nH]c(C(F)(F)F)nc23)cc1	7.2%	7.6%	-1.1%	-13.1%	?	-19.5%
COc1ccc(C2C(O)C(c3c[nH]c4ccccc34)=NN2C(=O)CCl)cc1 (stereo not drawn)	-8.5%	2.94µM*	-1.4%	?	0.562µM*	-13.0%
Cc1ccc(CN2C(=O)C(O)(CC(=O)c3ccc(C)cc3)c3ccccc32)cc1 (stereo not drawn)	nt	nt	8.6%	nt	nt	nt
CCCOc1ccccc1C1CC(=O)Nc2cc3c(cc21)OCCO3 (stereo not drawn)	-6.2%	?	-6.1%	-2.4%	2.51µM*	-32.1%
O=C(COC(=O)c1ccc(O)cc1O)N=c1sccn1Cc1ccccc1Cl	-1.6%	?	-13.7%	?	7.94µM*	-21.7%
